Assay results published in the supplement of paper PMC10849652.
Targets with a hit are over-represented here; the source holds about 7,900 in all. About 0.6% of all pairs of compound and target were hits.

Key:
Experiment in all cases: log2 fold change, soluble protein after heating vs DMSO (PISA); higher = thermal stabilisation; K562 cells, 10 uM, 30 min; active = over 0.2 and 3.5 SD of the protein, either way, in both replicates (recomputed)
[1] = compound: C1=CC=C(C=C1)[C@H](COC2=CC3=C(C=C2)NC(=O)N3)NC(=O)C4=CC=CN(C4=O)CC5=CC(=C(C=C5)F)F
Method in brief: (§1)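 K562 cells at 2×10^6 cells/mL were treated with 10 μM compound for 30 min. Aliquots were heated for 3 min across 48°C-58°C, pooled, and extracted in PBS with 0.5% NP-40 at 4°C; soluble protein was the supernatant after 21,000xg for 90 min. Soluble protein was quantified by TMTpro 16plex LC-MS/MS with channel sums equalised, and reported as log2 fold change in thermal stability against DMSO controls, with values from duplicates.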

[2] = compound: CC1=C(SC2=C1C(=N[C@H](C3=NN=C(N32)C)CC(=O)N)C4=CC=C(C=C4)Cl)C
Method in brief: as §1

[3] = compound: CC1=C2C(=CC=C1)N=C(N(C2=O)C3=CC=CC=C3C)CN4C=NC5=C(N=CN=C54)N
Method in brief: as §1

[4] = compound: Cc1sc2c(c1C)C(c1ccc(Cl)cc1)=N[C@@H](CC(=O)OC(C)(C)C)c1nnc(C)n1-2
Method in brief: as §1

[5] = compound: c1ccc([C@@H]2C[C@H]2NC2CCNCC2)cc1
Method in brief: as §1

Measured: log2 fold change

FUNDC1 (UniProt Q8IVP5)
inactive: [1] 0.052

GSTO1 (UniProt P78417)
inactive: [1] -0.024 | [2] 0.028 | [3] -0.002 | [4] -0.013 | [5] 0.007

HDGFL2 (UniProt Q7Z4V5)
UniProt Q7Z4V5, sequence (Q7Z4V5 whole entry, looked up): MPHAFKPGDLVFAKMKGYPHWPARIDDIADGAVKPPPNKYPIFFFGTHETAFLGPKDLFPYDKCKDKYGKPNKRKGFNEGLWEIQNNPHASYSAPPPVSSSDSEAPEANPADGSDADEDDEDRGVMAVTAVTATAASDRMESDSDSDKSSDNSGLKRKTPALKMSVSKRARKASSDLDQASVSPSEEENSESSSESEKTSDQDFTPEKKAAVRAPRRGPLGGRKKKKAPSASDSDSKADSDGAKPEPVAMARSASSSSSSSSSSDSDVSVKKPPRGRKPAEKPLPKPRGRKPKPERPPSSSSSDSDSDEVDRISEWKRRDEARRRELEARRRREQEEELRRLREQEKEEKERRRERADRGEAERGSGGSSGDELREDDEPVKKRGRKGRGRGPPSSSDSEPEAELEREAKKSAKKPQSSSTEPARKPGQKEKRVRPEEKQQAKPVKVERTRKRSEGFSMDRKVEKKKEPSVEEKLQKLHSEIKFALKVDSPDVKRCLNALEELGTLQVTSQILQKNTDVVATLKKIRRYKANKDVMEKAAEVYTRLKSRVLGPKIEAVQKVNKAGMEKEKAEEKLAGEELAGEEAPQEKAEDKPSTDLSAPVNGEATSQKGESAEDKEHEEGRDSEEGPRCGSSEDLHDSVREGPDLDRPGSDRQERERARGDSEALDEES
inactive: [1] -0.043 | [2] 0.007 | [3] -0.03 | [4] -0.012 | [5] 0.065

GTPBP6 (UniProt O43824)
inactive: [1] 0.038 | [2] 0.007 | [3] 0.012 | [4] -0.062 | [5] -0.034

HSPA2 (UniProt P54652)
inactive: [1] 0.003

GGT7 (UniProt Q9UJ14)
inactive: [1] 0.028 | [2] -0.055 | [3] -0.069 | [4] 0.026 | [5] 0.032

IFRD1 (UniProt O00458)
inactive: [1] -0.011 | [2] -0.069 | [3] 0.049 | [4] 0.02 | [5] 0.004

HEXA (UniProt P06865)
inactive: [1] 0.042 | [2] -0.004 | [3] 0.052 | [4] -0.018 | [5] 0.024

GHDC (UniProt Q8N2G8)
inactive: [1] 0.061 | [2] 0.016 | [3] 0.022 | [4] 0.031 | [5] -0.019

HHEX (UniProt Q03014)
inactive: [1] 0.054 | [2] 0.187 | [3] 0.469 | [4] 0.026 | [5] 0.516

HDAC1 (UniProt Q13547)
inactive: [1] 0.004 | [2] 0 | [3] -0.004 | [4] 0.03 | [5] 0.154

HIST2H2BF isoform 2 (UniProt Q5QNW6)
inactive: [1] 0.148 | [2] -0.273 | [3] -0.29 | [4] -0.082 | [5] 0.125

FANCI (UniProt Q9NVI1)
UniProt Q9NVI1, sequence (Q9NVI1 whole entry, looked up): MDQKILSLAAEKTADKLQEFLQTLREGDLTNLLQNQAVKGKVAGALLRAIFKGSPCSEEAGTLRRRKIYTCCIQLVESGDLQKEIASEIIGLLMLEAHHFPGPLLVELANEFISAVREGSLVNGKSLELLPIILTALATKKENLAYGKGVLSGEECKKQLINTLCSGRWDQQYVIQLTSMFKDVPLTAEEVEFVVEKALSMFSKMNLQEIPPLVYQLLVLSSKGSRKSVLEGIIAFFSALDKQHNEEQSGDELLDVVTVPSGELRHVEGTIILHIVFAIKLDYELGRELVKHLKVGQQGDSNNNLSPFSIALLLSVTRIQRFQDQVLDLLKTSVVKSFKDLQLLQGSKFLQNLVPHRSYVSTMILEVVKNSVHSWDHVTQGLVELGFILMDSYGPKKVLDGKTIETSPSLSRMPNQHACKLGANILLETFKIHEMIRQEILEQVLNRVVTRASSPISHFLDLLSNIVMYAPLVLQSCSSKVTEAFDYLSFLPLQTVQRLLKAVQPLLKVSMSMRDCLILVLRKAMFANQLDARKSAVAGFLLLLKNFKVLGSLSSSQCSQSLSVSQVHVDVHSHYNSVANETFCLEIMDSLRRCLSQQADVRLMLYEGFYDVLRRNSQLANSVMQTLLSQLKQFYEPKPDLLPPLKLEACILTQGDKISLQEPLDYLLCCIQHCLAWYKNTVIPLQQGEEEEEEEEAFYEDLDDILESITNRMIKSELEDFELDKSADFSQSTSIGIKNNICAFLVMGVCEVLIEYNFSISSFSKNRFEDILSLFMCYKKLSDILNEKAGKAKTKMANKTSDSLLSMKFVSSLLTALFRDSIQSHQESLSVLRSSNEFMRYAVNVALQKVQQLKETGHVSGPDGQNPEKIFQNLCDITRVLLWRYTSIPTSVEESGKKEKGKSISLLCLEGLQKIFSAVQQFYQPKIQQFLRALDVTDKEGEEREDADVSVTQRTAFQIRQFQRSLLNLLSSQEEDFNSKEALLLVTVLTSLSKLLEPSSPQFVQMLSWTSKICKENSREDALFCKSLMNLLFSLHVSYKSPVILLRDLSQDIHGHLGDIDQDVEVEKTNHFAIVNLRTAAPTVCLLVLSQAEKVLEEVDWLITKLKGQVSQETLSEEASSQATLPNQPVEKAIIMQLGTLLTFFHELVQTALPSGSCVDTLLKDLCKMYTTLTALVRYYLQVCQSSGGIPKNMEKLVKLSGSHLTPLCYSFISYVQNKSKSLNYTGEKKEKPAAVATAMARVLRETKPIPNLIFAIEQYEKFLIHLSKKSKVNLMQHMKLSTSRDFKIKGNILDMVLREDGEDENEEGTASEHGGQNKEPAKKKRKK
inactive: [1] -0.071 | [2] 0.028 | [3] 0.109 | [4] -0.008 | [5] -0.037

GSK3B isoform 2 (UniProt P49841)
UniProt P49841, sequence (P49841 whole entry, looked up): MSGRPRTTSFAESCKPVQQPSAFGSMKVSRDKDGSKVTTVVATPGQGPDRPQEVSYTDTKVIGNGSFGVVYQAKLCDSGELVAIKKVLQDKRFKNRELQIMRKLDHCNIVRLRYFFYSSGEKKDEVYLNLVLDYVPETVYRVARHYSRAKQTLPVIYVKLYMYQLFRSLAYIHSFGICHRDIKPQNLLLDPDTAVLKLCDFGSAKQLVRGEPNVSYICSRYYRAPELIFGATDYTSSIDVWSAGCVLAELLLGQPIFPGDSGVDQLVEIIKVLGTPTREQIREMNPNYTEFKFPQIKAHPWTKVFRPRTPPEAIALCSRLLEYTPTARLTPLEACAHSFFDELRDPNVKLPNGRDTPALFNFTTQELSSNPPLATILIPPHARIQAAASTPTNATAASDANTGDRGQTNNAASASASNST
inactive: [1] 0 | [2] 0.083 | [3] 0.026 | [4] -0.016 | [5] -0.008

GSTM4 (UniProt Q03013)
inactive: [1] 0.064 | [2] 0.063 | [3] -0.114 | [4] -0.027 | [5] 0.03

FKBP4 (UniProt Q02790)
inactive: [1] -0.032 | [2] 0.042 | [3] 0.037 | [4] 0.004 | [5] -0.029

GTF3C4 (UniProt Q9UKN8)
inactive: [1] 0.027 | [2] 0.065 | [3] 0.143 | [4] 0.02 | [5] 0.025

HMGN2 (UniProt P05204)
inactive: [1] -0.099 | [2] -0.056 | [3] -0.033 | [4] 0.021 | [5] 0.07

GYS1 (UniProt P13807)
inactive: [1] 0.007 | [2] -0.13 | [3] -0.02 | [4] 0.023 | [5] 0.054

GDE1 (UniProt Q9NZC3)
inactive: [1] -0.019 | [2] 0.037 | [3] 0.025 | [4] -0.078 | [5] -0.055

HDAC6 (UniProt Q9UBN7)
inactive: [1] 0.159 | [2] 0.008 | [3] -0.001 | [4] -0.002 | [5] 0.009

HBZ, A0A494C057
inactive: [1] -0.047

GALNT11 (UniProt Q8NCW6)
inactive: [1] -0.027 | [2] 0.096 | [3] 0.093 | [4] -0.097 | [5] -0.027

GALNT4 (UniProt Q8N4A0)
inactive: [1] 0.007 | [2] 0.062 | [3] 0.109 | [4] -0.033 | [5] -0.002

FDPS (UniProt P14324)
inactive: [1] -0.328 | [2] 0.063 | [3] 0.143 | [4] 0.001 | [5] -0.121

HSD17B12 (UniProt Q53GQ0)
inactive: [1] 0.013 | [2] 0.061 | [3] 0.066 | [4] 0.042 | [5] -0.008

GBF1 (UniProt Q92538)
inactive: [1] -0.078 | [2] 0.036 | [3] 0.072 | [4] -0.005 | [5] 0.003

FBXO7 (UniProt Q9Y3I1)
inactive: [1] -0.002 | [2] 0.033 | [3] 0.045 | [4] -0.033 | [5] 0.024

HNRNPUL2 (UniProt Q1KMD3)
inactive: [1] 0.054 | [2] -0.05 | [3] -0.041 | [4] 0.105 | [5] 0.04

HSPA8 (UniProt E9PK54)
inactive: [1] 0.004 | [2] -0.108 | [3] 0.037 | [4] 0.099 | [5] -0.001

HECTD1 (UniProt Q9ULT8)
inactive: [1] 0.009 | [2] 0 | [3] 0.098 | [4] 0.051 | [5] -0.004

GCC2 (UniProt Q8IWJ2)
inactive: [1] -0.027 | [2] -0.116 | [3] 0.004 | [4] 0.066 | [5] -0.059

GCDH (UniProt Q92947)
inactive: [1] 0.021 | [2] 0.012 | [3] 0.036 | [4] -0.043 | [5] -0.019

HNRNPUL1 (UniProt Q9BUJ2)
UniProt Q9BUJ2, sequence (Q9BUJ2 whole entry, looked up): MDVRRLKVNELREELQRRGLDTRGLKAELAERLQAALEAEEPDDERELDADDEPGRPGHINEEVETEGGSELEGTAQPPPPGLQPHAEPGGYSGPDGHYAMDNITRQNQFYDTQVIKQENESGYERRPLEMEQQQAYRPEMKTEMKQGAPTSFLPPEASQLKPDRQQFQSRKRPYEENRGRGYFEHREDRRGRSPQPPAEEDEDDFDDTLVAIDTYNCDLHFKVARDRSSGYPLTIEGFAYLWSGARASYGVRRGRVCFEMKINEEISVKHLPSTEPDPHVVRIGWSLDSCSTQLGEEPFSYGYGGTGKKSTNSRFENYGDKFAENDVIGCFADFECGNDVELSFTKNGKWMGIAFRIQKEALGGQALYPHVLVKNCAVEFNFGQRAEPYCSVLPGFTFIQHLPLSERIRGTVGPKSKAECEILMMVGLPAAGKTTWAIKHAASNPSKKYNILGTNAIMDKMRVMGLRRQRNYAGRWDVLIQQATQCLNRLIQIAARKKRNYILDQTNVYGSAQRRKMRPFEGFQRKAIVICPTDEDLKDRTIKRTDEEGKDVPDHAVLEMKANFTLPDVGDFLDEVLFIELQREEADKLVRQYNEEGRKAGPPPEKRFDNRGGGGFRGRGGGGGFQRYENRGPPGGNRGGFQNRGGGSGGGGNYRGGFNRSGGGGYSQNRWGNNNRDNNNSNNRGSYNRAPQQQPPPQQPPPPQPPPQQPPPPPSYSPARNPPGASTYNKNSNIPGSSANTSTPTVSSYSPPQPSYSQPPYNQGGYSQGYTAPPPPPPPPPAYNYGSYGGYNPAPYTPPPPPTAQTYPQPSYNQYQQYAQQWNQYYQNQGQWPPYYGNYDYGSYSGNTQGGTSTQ
inactive: [1] -0.021 | [2] -0.028 | [3] 0.024 | [4] 0.07 | [5] 0.058

GLS isoform 3 (UniProt O94925)
inactive: [1] -0.077 | [2] 0.204 | [3] 0.024 | [4] -0.168 | [5] 0.067

IFNGR1 (UniProt P15260)
inactive: [1] 0.106 | [2] 0.105 | [3] 0.028 | [4] 0.046 | [5] 0.03

FLNA (UniProt P21333)
inactive: [1] -0.11 | [2] 0.016 | [3] 0.049 | [4] 0.019 | [5] -0.008

GBA2 (UniProt Q9HCG7)
inactive: [1] 0.099 | [2] 0.012 | [3] 0.017 | [4] 0.034 | [5] 0.023

GTF3A (UniProt Q92664)
UniProt Q92664, sequence (Q92664 whole entry, looked up): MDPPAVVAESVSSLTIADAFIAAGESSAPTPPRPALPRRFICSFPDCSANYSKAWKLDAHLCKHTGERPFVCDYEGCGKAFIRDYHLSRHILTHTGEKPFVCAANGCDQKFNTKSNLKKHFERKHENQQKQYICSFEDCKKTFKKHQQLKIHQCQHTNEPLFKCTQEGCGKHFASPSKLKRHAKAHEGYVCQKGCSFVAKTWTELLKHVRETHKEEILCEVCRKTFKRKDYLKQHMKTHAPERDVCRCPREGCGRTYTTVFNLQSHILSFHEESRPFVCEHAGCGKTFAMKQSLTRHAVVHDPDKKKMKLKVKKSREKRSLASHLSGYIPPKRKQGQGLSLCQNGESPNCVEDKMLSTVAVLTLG
inactive: [1] 0.002 | [2] -0.001 | [3] 0.08 | [4] -0.072 | [5] -0.071

GTF2E2 (UniProt P29084)
inactive: [1] -0.009 | [2] 0.043 | [3] 0.126 | [4] -0.058 | [5] 0.012

HRAS (UniProt P01112)
inactive: [1] 0.015 | [2] 0.116 | [3] -0.03 | [4] 0.016 | [5] 0.138

GSK3A (UniProt P49840)
UniProt P49840, sequence (P49840 whole entry, looked up): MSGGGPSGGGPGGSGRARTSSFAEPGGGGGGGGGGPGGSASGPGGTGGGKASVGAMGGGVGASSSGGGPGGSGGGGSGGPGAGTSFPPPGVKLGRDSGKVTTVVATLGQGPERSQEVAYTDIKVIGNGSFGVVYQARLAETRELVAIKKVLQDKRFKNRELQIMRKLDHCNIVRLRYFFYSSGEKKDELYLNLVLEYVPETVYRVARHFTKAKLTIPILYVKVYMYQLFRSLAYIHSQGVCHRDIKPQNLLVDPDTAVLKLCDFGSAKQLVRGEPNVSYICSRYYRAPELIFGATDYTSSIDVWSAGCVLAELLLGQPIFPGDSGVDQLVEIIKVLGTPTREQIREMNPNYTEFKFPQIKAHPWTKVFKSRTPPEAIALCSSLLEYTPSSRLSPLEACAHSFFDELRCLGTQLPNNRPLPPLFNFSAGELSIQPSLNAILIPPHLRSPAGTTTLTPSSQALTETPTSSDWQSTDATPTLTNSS
inactive: [1] 0.006 | [2] 0.099 | [3] 0.02 | [4] -0.014 | [5] -0.034

HNRNPK isoform 2 (UniProt P61978)
inactive: [1] -0.027 | [2] 0.012 | [3] 0.047 | [4] -0.023 | [5] 0.013

HAT1 (UniProt O14929)
inactive: [1] 0.009 | [2] -0.005 | [3] 0.007 | [4] -0.101 | [5] -0.05

HBA1 (UniProt P69905)
inactive: [1] -0.003 | [2] 0.163 | [3] 0.005 | [4] -0.167 | [5] -0.023

GSTP1 (UniProt P09211)
inactive: [1] -0.013 | [2] 0.039 | [3] 0.005 | [4] -0.013 | [5] -0.016

HBQ1 (UniProt P09105)
inactive: [1] 0.023 | [2] 0.135 | [3] 0.092 | [4] -0.147 | [5] -0.037

GTF2A2 (UniProt P52657)
inactive: [1] 0.003 | [2] 0.057 | [3] 0.092 | [4] -0.064 | [5] -0.017

GAPVD1 isoform 6 (UniProt Q14C86)
inactive: [1] -0.09 | [2] 0.008 | [3] 0.097 | [4] 0.012 | [5] -0.018

H3-3A (UniProt P84243)
inactive: [1] -0.004 | [2] 0.053 | [3] 0.154 | [4] -0.058 | [5] -0.102

GLA (UniProt P06280)
UniProt P06280, sequence (P06280 whole entry, looked up): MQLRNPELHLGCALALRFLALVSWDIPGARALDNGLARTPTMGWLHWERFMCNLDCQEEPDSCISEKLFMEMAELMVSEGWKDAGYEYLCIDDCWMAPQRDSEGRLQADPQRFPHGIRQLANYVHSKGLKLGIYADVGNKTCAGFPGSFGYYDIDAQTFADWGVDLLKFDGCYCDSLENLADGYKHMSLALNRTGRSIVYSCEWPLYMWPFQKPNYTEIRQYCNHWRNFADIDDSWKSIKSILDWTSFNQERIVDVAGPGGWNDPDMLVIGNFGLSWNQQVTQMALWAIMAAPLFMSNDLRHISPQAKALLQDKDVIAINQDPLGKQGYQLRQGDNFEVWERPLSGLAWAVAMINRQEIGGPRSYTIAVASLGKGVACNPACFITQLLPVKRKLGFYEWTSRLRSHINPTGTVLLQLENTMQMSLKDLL
inactive: [1] 0.019 | [2] -0.019 | [3] -0.01 | [4] 0.007 | [5] 0.017

HAX1 (UniProt O00165)
inactive: [1] -0.112 | [2] -0.008 | [3] 0.063 | [4] 0.008 | [5] -0.002

IFITM3 (UniProt Q01628)
inactive: [1] 0.038 | [2] -0.024 | [3] -0.06 | [4] 0.081 | [5] -0.014

GCSH (UniProt P23434)
inactive: [1] 0.029 | [2] -0.004 | [3] -0.043 | [4] 0 | [5] 0.043

HNRNPH2 (UniProt P55795)
UniProt P55795, sequence (P55795 whole entry, looked up): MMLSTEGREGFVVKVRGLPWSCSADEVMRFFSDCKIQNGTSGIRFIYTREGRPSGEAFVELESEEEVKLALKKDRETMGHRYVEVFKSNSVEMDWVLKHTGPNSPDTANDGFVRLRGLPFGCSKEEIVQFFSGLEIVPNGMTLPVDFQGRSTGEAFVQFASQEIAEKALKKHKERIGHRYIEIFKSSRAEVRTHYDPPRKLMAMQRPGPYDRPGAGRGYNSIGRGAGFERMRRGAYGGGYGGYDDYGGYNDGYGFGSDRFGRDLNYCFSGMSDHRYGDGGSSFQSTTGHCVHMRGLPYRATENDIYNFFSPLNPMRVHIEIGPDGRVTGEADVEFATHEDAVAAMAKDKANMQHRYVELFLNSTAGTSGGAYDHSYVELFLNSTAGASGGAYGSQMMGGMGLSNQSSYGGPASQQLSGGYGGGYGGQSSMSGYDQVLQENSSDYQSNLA
inactive: [1] -0.096 | [2] -0.037 | [3] 0.097 | [4] -0.035 | [5] -0.003
